Compound activity from PubChem BioAssay.
Rpn11 block = Rpn11 (human) deubiquitinase inhibition. O00487. human 26S proteasome, Ub4-pepOG fluorescence polarization; 20S core pre-blocked with epoxomicin. calls only at 20 µM. 360,000 tested, 0.59% active;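 active = inhibition at 20 µM, scaled to each plate's controls, above about 33%, limit read from the data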
Neddyl block = cullin neddylation inhibition | P61081+Q13564 | TR-FRET cullin neddylation, biochemical | inhibition, % at 25 µM | 360,000 tested, 0.58% active; in the data active = inhibition above about 36%
PKA-R2B activ = PKA-R2B complex activation. P22694+P31323. PKA-R2B holoenzyme dissociation, Cy5-IP20 fluorescence polarization; R2B truncated from residue 108, S112A mutant; 0% DMSO only, 100% 113 µM cGMP. activation, % at 11.4 µM. 340,000 tested, 0.079% active;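 active = activation above a cutoff set at the mean over all compounds plus 3 SD, cut at about 18% in these data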;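 note: higher means more holoenzyme dissociation and a rise in polarization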
Target sequence (P31323 whole entry, looked up, other chains not shown, the tested form may be a part): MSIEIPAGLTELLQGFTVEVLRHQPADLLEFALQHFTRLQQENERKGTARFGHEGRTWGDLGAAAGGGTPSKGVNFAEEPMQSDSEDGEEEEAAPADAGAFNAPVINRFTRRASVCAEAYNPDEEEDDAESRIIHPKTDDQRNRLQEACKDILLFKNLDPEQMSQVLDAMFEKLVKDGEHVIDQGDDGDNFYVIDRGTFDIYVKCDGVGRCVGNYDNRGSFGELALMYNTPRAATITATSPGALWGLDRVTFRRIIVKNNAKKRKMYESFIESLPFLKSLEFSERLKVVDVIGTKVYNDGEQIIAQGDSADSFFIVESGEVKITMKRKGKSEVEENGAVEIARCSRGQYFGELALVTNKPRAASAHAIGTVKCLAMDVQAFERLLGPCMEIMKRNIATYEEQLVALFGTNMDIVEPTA
PKA-R1A activ = activators of PKA-R1A complex. P00514+P68181. PKA-R1A dissociation, Cy5-IP20 fluorescence polarization; scaled: DMSO 0%, 113 µM cGMP 100%. activation, % at 11.4 µM. 340,000 tested, 0.083% active;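 active = percent activation above the mean of all tested compounds plus 3 SD, cut at about 19% in these data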;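 note: higher means more PKAc released from R1A so a rise in polarization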
Rpn11 inh conf = confirmation of human proteasome Rpn11 inhibitors | 1,900 tested, 29% active | inhibition, % at 20 µM | purified human 26S proteasome, Ub4-pepOG fluorescence polarization; proteasome pretreated with epoxomicin | AID 602318 | shares compounds with Rpn11 block
MMP-2 counter = MMP-2 (human) inhibition counter-screen | shares compounds with Rpn11 block | recombinant MMP-2, FRET peptide cleavage fluorescence | inhibition, % at 20 µM | 1,900 tested, 4% active | AID 602330;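 note: human MMP-2 activated beforehand with APMA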
Thrombin FP = thrombin (bovine) inhibition counter-screen. shares compounds with Rpn11 block. bovine thrombin cleavage of Ub4-pepOG, fluorescence polarization. inhibition, % at 20 µM. 1,900 tested, 13% active. AID 602333;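 active = mean inhibition at least 40% at 20 µM, or signal 3 deviations below plate average, so some actives read negative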;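 note: plate controls were thrombin with DMSO for no effect and buffer wells lacking thrombin for full effect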
An asterisk follows results filed as active. In the library only some 1.3% were active in any assay of this set; here they are far more common. Cut-off read from the data, not from the text of the source, unless noted: active = inhibition above about 40%; inactive = the rest.

How did CCN(CC)C(=O)Cn1nc(-c2ccncc2)nc1SCC(=O)Nc1ccc(OC)cc1 do in these assays?
Rpn11 block: inactive; Neddyl block: 8; PKA-R2B activ: -2; PKA-R1A activ: -6

What do the screens show for `Cc1ccc(CNC(=O)c2ccc(N3CCC4(CC3)CC(c3cccc(Br)c3)=NO4)c(NC(=O)c3cccc(C)c3)c2)cc1`?
Rpn11 block: active; Neddyl block: -77; PKA-R2B activ: -8; PKA-R1A activ: 2; Rpn11 inh conf: 7; MMP-2 counter: -1; Thrombin FP: 9

Results for COc1ccc2c(C(=O)CN3CCN(c4ccccc4)CC3)c[nH]c2c1 ?
Neddyl block: 0; PKA-R2B activ: -2; PKA-R1A activ: 5

How did NC(=O)c1nsc(C(=O)N(c2ccc(F)cc2)C(C(=O)NCC2CCCO2)c2ccc3ncccc3c2)c1N (stereo not drawn) do in these assays?
Rpn11 block: inactive; PKA-R2B activ: 1; PKA-R1A activ: 5

What do the screens show for `CCN(C)C1CN(Cc2cn(Cc3cccc(C(F)(F)F)c3)nn2)S(=O)(=O)C1` (stereo not drawn)?
Neddyl block: 6

How did COc1ccc(/C=C2\Oc3cc(OCC(=O)N4CCC[C@H]4CO)ccc3C2=O)c(OC)c1 do in these assays?
Rpn11 block: active; Neddyl block: 4; PKA-R2B activ: 12; PKA-R1A activ: 8; Rpn11 inh conf: 73*; MMP-2 counter: -53; Thrombin FP: 62*

How did O=C(NC(=S)Nc1ccccc1N1CCOCC1)c1ccc(-c2ccccc2F)o1 do in these assays?
Rpn11 block: inactive; Neddyl block: -4; PKA-R2B activ: 6; PKA-R1A activ: -5

What do the screens show for `O=C(Nc1ccc(S(=O)(=O)Nc2ncccn2)cc1)c1ccc2ncsc2c1`?
Rpn11 block: inactive; Neddyl block: 4; PKA-R2B activ: 3; PKA-R1A activ: -4

Results for Cc1n[nH]c(=O)n1-c1ccc(OCc2ccccc2)cc1 ?
Rpn11 block: inactive; Neddyl block: 0; PKA-R2B activ: -9; PKA-R1A activ: -1

Results for Cc1cc(-c2csc(NC(=O)c3cccc(S(=O)(=O)N(C)C)c3)n2)c(C)n1-c1ccccc1 ?
Rpn11 block: active; Neddyl block: -35; PKA-R2B activ: -7; PKA-R1A activ: -2; Rpn11 inh conf: 9; MMP-2 counter: 21; Thrombin FP: -6

Results for COC(=O)c1ccc(Oc2nc(C(N)=O)cc(-c3ccccc3)n2)cc1 ?
Rpn11 block: active; Neddyl block: -19; PKA-R2B activ: -7; PKA-R1A activ: -12; Rpn11 inh conf: 35; MMP-2 counter: 1; Thrombin FP: -6

Results for Cn1ncc2c(Nc3ccc(Cl)cc3)ncnc21 ?
Rpn11 block: inactive; Neddyl block: 30; PKA-R2B activ: 6; PKA-R1A activ: -3

Results for O=C(NCCNC(=O)c1ccc(-c2cc(Cl)ccc2Cl)o1)c1cnccn1 ?
Rpn11 block: inactive; Neddyl block: -242; PKA-R2B activ: -10; PKA-R1A activ: 4

What do the screens show for `COc1ccc(N2CCc3c(C)nc4c(OC)cccc4c32)cc1`?
Rpn11 block: active; Neddyl block: 0; PKA-R2B activ: -10; PKA-R1A activ: -1; Rpn11 inh conf: -15; MMP-2 counter: -25; Thrombin FP: -2

How did CCOC(=O)c1cc(C(C)(C)C)oc1CNC(=O)c1c(C)oc2c1CCCC2 do in these assays?
Rpn11 block: inactive; Neddyl block: 6; PKA-R2B activ: -7; PKA-R1A activ: -11

Results for O=C(N/N=C/c1ccccc1F)c1cc2c(ccc3ccccc32)o1 ?
Rpn11 block: active; PKA-R2B activ: -1; PKA-R1A activ: -3; Rpn11 inh conf: 99*; MMP-2 counter: -11; Thrombin FP: -16

How did CCOC(=O)CCC(=O)Nc1ccc([N+](=O)[O-])cc1C do in these assays?
Rpn11 block: active; Neddyl block: -13; Rpn11 inh conf: -8; MMP-2 counter: -31; Thrombin FP: -10

Results for Cc1cc(C(F)(F)F)nc(SCCN2CCOCC2)c1C#N ?
Rpn11 block: active; Neddyl block: 10; PKA-R2B activ: 0; PKA-R1A activ: 3; Rpn11 inh conf: 50*; MMP-2 counter: -13; Thrombin FP: 29

Results for COC1=C/C(=C/c2c(N)n3nc(CC(=O)N4CCCC4)sc3nc2=O)C=CC1=O ?
Rpn11 block: active; Neddyl block: -28; PKA-R2B activ: 4; PKA-R1A activ: -6; Rpn11 inh conf: 28; MMP-2 counter: -15; Thrombin FP: 36

What do the screens show for `O=C(c1noc2c1CCCC2)N1CCC(CO)(Cc2ccccc2Cl)CC1`?
Rpn11 block: inactive; Neddyl block: 4; PKA-R2B activ: 6; PKA-R1A activ: -11

What do the screens show for `NS(=O)(=O)c1ccc(CCNC(=O)c2ccc(S(=O)(=O)N3CCCCC3)cc2)cc1`?
Rpn11 block: inactive; Neddyl block: 3; PKA-R2B activ: -13; PKA-R1A activ: 7

What do the screens show for `COc1cc(/C=C2\SC(=O)N(CC(=O)Nc3ccc(C)cc3)C2=O)cc(Cl)c1OCC(=O)O`?
Rpn11 block: active; Neddyl block: 21; PKA-R2B activ: -2; PKA-R1A activ: -1; Rpn11 inh conf: 4; MMP-2 counter: -12; Thrombin FP: 25

Results for CC(CSc1nc2ccccc2s1)Cn1c(N2CCCC2)nc2c1c(=O)[nH]c(=O)n2C (stereo not drawn) ?
Rpn11 block: active; Neddyl block: -2; PKA-R2B activ: 0; PKA-R1A activ: -1; Rpn11 inh conf: 11; MMP-2 counter: 37; Thrombin FP: 8

How did Cc1ccsc1C(=O)Nc1ccc(S(=O)(=O)N2CCOCC2)cc1 do in these assays?
Rpn11 block: inactive; Neddyl block: 0; PKA-R2B activ: 3; PKA-R1A activ: 1

Results for CCN1CCN(CCCNC(=O)c2cc3c(=O)[nH]c4ccccc4c3s2)CC1 ?
Rpn11 block: inactive; PKA-R2B activ: 4; PKA-R1A activ: 3

Results for Cc1ccc(CN(C(=O)c2csnn2)C(C(=O)NC2CCCC2)c2ccccn2)cc1 (stereo not drawn) ?
Rpn11 block: active; Neddyl block: 4; PKA-R2B activ: 7; PKA-R1A activ: 5; Rpn11 inh conf: -23; MMP-2 counter: -39; Thrombin FP: -20

Results for Cc1cc(C)c2c(=O)[nH]c(=O)n(Cc3ccccc3)c2n1 ?
Rpn11 block: active; Neddyl block: -315; PKA-R2B activ: 3; PKA-R1A activ: 13; Rpn11 inh conf: 95*; MMP-2 counter: 30; Thrombin FP: 50*

What do the screens show for `N#Cc1ccc(-c2cccnc2)nc1SCC(=O)Nc1sc2c(c1C#N)CCC2`?
Rpn11 block: active; Neddyl block: -2; PKA-R2B activ: -2; PKA-R1A activ: 6; Rpn11 inh conf: 26; MMP-2 counter: 9; Thrombin FP: 20
